# “And” between values parts separate entries of the source, which are not always exact repeats. Identical values can stand only once.
# Tests used:
# [1] = tested on: Human papillomavirus type 1a protein E7 (residues 44-93); experiment: small molecules binding HPV E7 44-93 – biochemical, small-molecule microarray, residues 44-93, 635 nm fluorescence, primary screen (AID 1108); conditions: fluorescence 635 nm, higher = more signal;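 note: E7 fragment applied at 1 µg/mL in TBST for 1 h at 4 C; score combines spot fluorescence with its signal to noise ratio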
# [2] = hepatitis C replication reporter changes, two-sided – Huh7 cells, luciferase reporter, HCV replication inhibitor project, primary screen (AID 1109); conditions: Huh7 HCV replicon luciferase reporter, 48 h; higher = more signal;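 note: huh7 hepatoma cells harbouring a luciferase neomycin HCV replicon reporter; luciferase luminescence as measure of HCV replicon replication; test concentration not given here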
# [3] = molecular target: Left-right determination factor 2 (Homo sapiens) (UniProt O00292); experiment: small molecules binding LEFTY2 protein – biochemical, small-molecule microarray, 635 nm fluorescence scan, primary screen (AID 1110); conditions: higher = more signal
# Left-right determination factor 2 (Homo sapiens), sequence (O00292 whole entry, looked up): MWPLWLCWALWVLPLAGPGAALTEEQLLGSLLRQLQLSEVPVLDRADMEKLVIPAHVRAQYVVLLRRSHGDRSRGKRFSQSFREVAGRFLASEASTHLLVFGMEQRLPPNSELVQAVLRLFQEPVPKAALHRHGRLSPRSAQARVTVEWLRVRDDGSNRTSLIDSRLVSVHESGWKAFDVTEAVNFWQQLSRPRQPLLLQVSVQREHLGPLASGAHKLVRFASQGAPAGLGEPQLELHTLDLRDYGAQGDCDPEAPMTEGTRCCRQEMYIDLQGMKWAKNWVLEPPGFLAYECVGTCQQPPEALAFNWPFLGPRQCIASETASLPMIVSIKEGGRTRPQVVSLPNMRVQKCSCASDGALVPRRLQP
# [4] = molecular target: Calmodulin-1 (Homo sapiens) (UniProt P0DP23); experiment: small molecules binding calmodulin-1 with EGTA – biochemical, small-molecule microarray, Cy5-labelled CALM1, profiling panel (AID 1111); conditions: Cy5-CALM1 binding fluorescence, higher = more signal;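 note: labelled calmodulin applied in Tris saline Tween buffer holding calcium plus EGTA and DTT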
# [5] = molecular target: Calmodulin-1 (Homo sapiens) (UniProt P0DP23); experiment: small molecules binding Ca-loaded calmodulin-1 – biochemical, small-molecule microarray, Cy5-labelled CALM1, plus calcium, artefact control for SMM control-protein annotation, profiling panel (AID 1112); conditions: Cy5-CALM1 binding fluorescence, higher = more signal;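 note: score merges spot fluorescence with signal to noise from triplicate slides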
# [6] = probe aWnt5a binding to arrayed compounds – biochemical, biotinylated probe, 635/667 nm fluorescence, primary screen (AID 1113); conditions: higher = more signal; small-molecule microarray, probe aWnt5a, fluorescence unless noted;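 note: score merges 667 nm fluorescence intensity with signal-to-noise per printed feature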
# [7] = probe aShh binding to arrayed compounds – biochemical, biotinylated probe, 635/667 nm fluorescence, primary screen (AID 1114); conditions: higher = more signal; small-molecule microarray, probe aShh, fluorescence unless noted;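 note: probe is biotin-labelled aShh protein from a stem cell growth factor screen; measures binding of labelled protein to compounds printed on the slide; score merges feature fluorescence at 667 nm with signal-to-noise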
# [8] = probe aNog binding to arrayed compounds – biochemical, biotinylated probe, 635/667 nm fluorescence, primary screen (AID 1115); conditions: higher = more signal; small-molecule microarray, probe aNog, fluorescence unless noted;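 note: probe is biotinylated aNog protein used at 0.15 µg/mL for 1 h at 4 C; z-score combines 667 nm fluorescence of each spot with its signal to noise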
# [9] = molecular target: Torsin-1A-interacting protein 1 (Homo sapiens) (UniProt Q5JTV8); experiment: compound microarray binding of lysate hLAP1 – cell lysate, small-molecule microarray, COS7 lysate, 635/667 nm fluorescence, primary screen (AID 1116); conditions: 635 nm fluorescence, higher = more signal
# Torsin-1A-interacting protein 1 (Homo sapiens), sequence (Q5JTV8 whole entry, looked up): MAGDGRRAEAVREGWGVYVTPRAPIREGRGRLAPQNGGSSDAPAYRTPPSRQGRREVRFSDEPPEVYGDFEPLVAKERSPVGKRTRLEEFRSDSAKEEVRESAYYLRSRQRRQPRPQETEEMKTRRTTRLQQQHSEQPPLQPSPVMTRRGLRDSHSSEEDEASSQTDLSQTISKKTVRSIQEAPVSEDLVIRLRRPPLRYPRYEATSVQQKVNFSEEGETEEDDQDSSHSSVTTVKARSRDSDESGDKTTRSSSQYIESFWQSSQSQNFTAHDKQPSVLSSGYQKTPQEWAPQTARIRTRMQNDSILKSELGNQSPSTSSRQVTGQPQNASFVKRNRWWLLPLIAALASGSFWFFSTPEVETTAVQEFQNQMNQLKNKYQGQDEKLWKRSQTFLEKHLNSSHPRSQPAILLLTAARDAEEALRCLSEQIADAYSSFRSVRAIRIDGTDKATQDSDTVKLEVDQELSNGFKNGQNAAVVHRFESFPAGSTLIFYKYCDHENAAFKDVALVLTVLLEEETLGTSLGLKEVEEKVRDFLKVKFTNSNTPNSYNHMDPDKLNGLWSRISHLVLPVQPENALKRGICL
# [10] = molecular target: Alpha-bungarotoxin (Bungarus multicinctus) (UniProt P60615); experiment: compounds binding labelled alpha-BTX control protein – biochemical, small-molecule microarray, Alexa647 label, 635/667 nm fluorescence, artefact control for SMM control protein annotation, profiling panel (AID 1117); conditions: alpha-BTX-A647 binding fluorescence, higher = more signal
# Alpha-bungarotoxin (Bungarus multicinctus), sequence (P60615 whole entry, looked up): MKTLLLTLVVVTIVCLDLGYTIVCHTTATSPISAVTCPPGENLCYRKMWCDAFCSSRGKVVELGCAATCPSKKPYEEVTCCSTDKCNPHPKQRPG
Structure (SMILES),composite z-score [1],z-score [2],composite z-score [3],composite z-score [4],composite z-score [5],composite z-score [6],composite z-score [7],composite z-score [8],composite z-score [9],composite z-score [10]
CCCc1cc2c(n1Cc1ccc(C)cc1)C(C)C1CN(C(=O)c3ccccc3)C(C)(C(=O)OC)C21 (stereo unspecified),0.294,-1.33,-0.472,2.63,1.31,0.417,0.769,1,2.25,1.9
COc1cc2c(cc1O)C(C)N(C)CC2 (stereo unspecified),-1.75,0.569,-0.603,1.58,1.24,0.0017,-0.0769,-0.343,0.0049,-0.613
CCCC=C(CCC)[C@@H](NP(=O)(c1ccccc1)c1ccccc1)c1ccccc1,1.28,-1.39,0.943,1.94,0.42,0.208,-0.106,-0.519,0.275,0.44
C=C(CC1(C(C)NP(=O)(c2ccccc2)c2ccccc2)CC1)c1ccccc1 (stereo unspecified),1.48,-1.52,-0.867,0.962,0.945,0.23,0.128,0.804,1.32,0.468
COC(=O)[C@@]1(Cc2ccccc2)[C@H]2c3cc(C(=O)N(C)C)[nH]c3C[C@H]2CN1C(=O)c1ccccc1,-0.452,-0.454,-0.476,0.157,0.136,0.0037,0.333,0.629,0.533,-0.0856
C[C@@H]1Cc2c(cnc3c2CN(C)CC3)CO1,-1.58,-0.491,0.894,-1.33,-0.882,-0.0221,0.149,-0.0689,-0.217,-0.138
COC(=O)[C@H]1C(=O)c2ccccc2O[C@@](C(=O)OC)(c2ccccc2)[C@@H]1c1ccccc1,-0.853,-0.424,0.104,-0.558,-0.268,-0.0519,-0.352,-0.367,-0.271,-0.579
CCc1cc2c(nc1CC)CCN(CCC(C)=NOC)C2,0.711,-1.06,0.802,-0.47,0.107,0.0375,-0.117,-0.148,1,-0.0978
CN1CCC(c2ccc(CO)cc2)=CC1c1cccs1 (stereo unspecified),-0.895,1.05,-0.0469,-0.0348,-0.556,-0.0685,-0.0769,-0.216,0.238,0.945
CCCc1cc2c(n1Cc1ccco1)C(C)C1CN(C(=O)c3ccccc3)C(C)(C(=O)OC)C21 (stereo unspecified),0.0223,-1.28,0.392,1.9,0.425,0.117,0.239,1.65,1.4,0.899
C[C@H]1O[C@H]2C3=C(C(=O)[C@@H]4O[C@@H]4[C@@H]3O)[C@@H]1[C@@H]1[C@@H](C)OC=C3[C@@H](O)[C@H]4O[C@H]4C(=O)[C@]312,-1.18,-2.57,-0.107,-0.806,-0.447,-0.125,-0.0553,-0.252,-0.404,0.411
C=C(CC1(CNP(=O)(c2ccccc2)c2ccccc2)CC1)c1ccccc1,-0.872,-1,0.165,1.22,0.442,0.0597,-0.273,1.01,0.836,-0.108
COc1cc2c(cc1O)C=[N+](C)CC2,-2.1,-0.0523,-0.0898,-0.683,-0.399,-0.15,-0.138,-0.436,-0.347,-0.596
CC1N(P(=O)(c2ccccc2)c2ccccc2)CC(O)(c2ccccc2)CC12CC2 (stereo unspecified),1.36 and 0.0155,-0.421 and -1.5,-1.22 and 0.326,-0.0346 and 1.63,0.595 and 1.02,0.151 and -0.131,0.535 and 0.377,0.915 and 1.68,1.23 and 1.28,-0.914 and -0.0679
COC(=O)[C@@]1(Cc2ccc(F)cc2)[C@H]2c3cc(C(=O)N(C)C)[nH]c3C[C@H]2CN1C(=O)c1ccccc1,0.717,-0.0885,-0.193,0.366,-0.0836,0.0151 [setting not given],-0.343 [setting not given],0.519 [setting not given],0.125,0.125
CCCc1cc2c(n1CCO)C(C)C1CN(C(=O)c3ccccc3)C(C)(C(=O)OC)C21 (stereo unspecified),-0.202,-1.27,-0.258,2.45,1.06,0.353,0.0545,1.85,2.26,2.61
COC(=O)[C@H]1[C@@H](O)[C@@]2(O)c3c(OC)cc(OC)cc3O[C@@]2(c2ccc(OC)cc2)[C@@H]1c1ccccc1,0.828,1.91,0.473,0.371,-0.402,-0.0606,0.0684,0.117,0.537,0.611

Structure (SMILES),composite z-score [1],z-score [2],composite z-score [3],composite z-score [4],composite z-score [5],composite z-score [6],composite z-score [7],composite z-score [8],composite z-score [9],composite z-score [10]
c1ccc(-c2cc3c(nc2-c2ccccc2)CCNC3)cc1,-0.903,-1.32,0.0196,-0.198,-0.0533,-0.184,-0.0626,0.0459,-0.19,0.913
COC(=O)[C@H]1[C@H](c2ccccc2)C(=O)[C@]2(O)c3ccccc3O[C@@]12c1ccccc1,0.304,0.0741,0.832,0.384,-0.0524,-0.131,0.0048,-0.293,0.106,0.0914
CCCC[C@@H]1C[C@H]1[C@@H](NP(=O)(c1ccccc1)c1ccccc1)c1ccc(Cl)cc1,-1.21,-0.657,-1.67,1.14,1.32,0.0403,0.254,0.633,-0.314,-0.0059
CCCc1cc2c(n1Cc1cccc(Cl)c1)C(C)C1CN(C(=O)c3ccccc3)C(C)(C(=O)OC)C21 (stereo unspecified),0.226,-2.24,-0.587,2.18,1.37,-0.0445,0.261,1.71,2.22,0.818
OCc1ccc(C2=CC(C3CC3)N(Cc3sc4ccccc4c3Cl)CC2)cc1 (stereo unspecified),0.794,-1.68,0.401,0.0976,-0.481,-0.103,-0.0146,-0.0662,0.781,1.44
COC(=O)NCC=Cc1nc(CCC=CC(=O)O[C@H]2CC3CC(=O)O[C@@H](C=CCC(C)C)C[C@@H]4CC[C@H](C)[C@@H](C[C@@H](OC)C[C@H](C2)O3)O4)co1,-1.78,-3.46,-0.107,-0.421,-0.409,-0.179,-0.345,-0.0784,0.231,-0.684
CCOC(=O)[C@H]1CC=C2C(=O)Oc3ccccc3[C@@H]21,0.252,-1.93,-0.562,-0.229,-0.42,-0.129,-0.366,0.356,-1.28,-0.0764
OCc1ccc(C2=CC(c3cccs3)N(Cc3cccc(OC(F)(F)F)c3)CC2)cc1 (stereo unspecified),-0.307,-1.07,0.198,-0.573,-0.411,-0.091,-0.138,-0.244,0.221,0.934
COC(=O)[C@@]1(Cc2ccccc2)[C@H]2c3cc(C(=O)N(C)C)n(C)c3C[C@H]2CN1C(=O)c1ccccc1,-1.91,-1.42,-0.611,1.96,0.514,-0.107,0.214,1.65,2.25,0.0882
O=P(c1ccccc1)(c1ccccc1)N1CC2(CC2)CC(O)(c2ccccc2)C1 (stereo unspecified),1.04,-1.06,-1.1,1.04,1.08,0.435,-0.0553,1.6,1.58,0.41
C[C@@H]1OC=C2[C@@H](O)[C@H]3O[C@H]3C(=O)[C@]23[C@H]1[C@H]1C2=C([C@@H](O)[C@H]4O[C@H]4C2=O)[C@@H]3O[C@@H]1C,-2.16,-1.29,0.425,-1.11,-0.718,-0.224,-0.2,-0.244,0.0387,-0.244
CN1CCC(c2ccc(CO)cc2)=CC1C1CC1 (stereo unspecified),0.0996,-0.954,0.163,-0.257,-0.691,-0.208,-0.0474,-0.198,-0.0443,0.0005
CCOC(=O)[C@H]1CC=C2C(=O)Oc3ccc(Br)cc3[C@@H]21,0.891,-3.69,-1.91,1.27,0.0172,-0.0118,0.151,0.884,0.501,1.65
CN1CCc2nc(CO)c(CO)cc2C1,0.22,-0.365,0.357,-0.192,-0.657,-0.117,-0.138,-0.104,-0.115,-0.0299
COC(=O)C1(C)C=C2C(=C(C)C(=O)C2C)CN1 (stereo unspecified),-0.131,-0.0365,-0.412,-0.423,0.0902,-0.113,0.381,1.48,1.18,-0.313
C=C1C=C(Br)C2(OCCCO2)[C@H]2OC12 (stereo partly specified),,,,,,,,,,-0.206

# From PubChem BioAssay
